Compounds with a hit are over-represented: about 19% of the library has one in this group of screens.
HT1080 IDH1KD tx: kills HT-1080 cells with IDH1 knockdown | HT-1080 IDH1 knockdown viability, ATP luminescence, 48 h | Potency, µM (top dose mostly 46.1 µM), without a hit: at the top dose activity, negative = toxicity, usual class: cytotoxic | hit rate 2% among 360,000 | AID 686971;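 also: 0% = DMSO wells and -100% = cell-free medium wells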
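After a 2 h attachment period, IDH1KD HT-1080 cells took pin-transferred compound for 48 h at 37 °C; ATP-based luminescence after 10 min room-temperature reagent incubation reported viability.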
DT40 TDP1 CPT: DT40-hTDP1 cell growth loss with CPT | hit rate 12% among 420,000 | chicken DT40 Tdp1-/-;hTDP1 cells + 20 nM CPT, ATP luminescence, 48 h | Potency, µM (doses to about 46.2 µM), for inactives: top-dose activity change, negative = growth inhibition, usual class: inhibitors; also: nearly all actives have a fitted effect of over 55% in size
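Cell growth measured by CellTiter-Glo luminescence after a minimum 48 h, 37 C compound exposure with 20 nM CPT in Tdp1-knockout DT40 cells stably expressing hTDP1, seeded 400/well; qHTS titration format.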
HT1080NT lethal: kills 2HG-producing HT-1080-NT fibrosarcoma cells | hit rate 1.6% among 360,000 | HT-1080-NT fibrosarcoma viability, CellTiter-Glo ATP luminescence, 48 h | Potency, µM (series often up to 46.1 µM), for the others: at the highest dose activity, negative = less viability, actives largely listed as cytotoxic;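 also: NT is the 2HG producing partner of a matched IDH1 knockdown line; 0% = DMSO-treated cells and -100% = media-only wells without cells; nearly all actives have a fitted effect of over 55% in size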
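Viability by CellTiter-Glo luminescence after 48 h compound exposure at 37C of HT-1080-NT cells (750/well, RPMI, 5% FBS). % activity scaled between DMSO wells and medium-only wells, then curve-fitted and categorized by curve class.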
KB-3-1 cytotox: KB-3-1 parental cell cytotoxicity; AID 1347075; Potency, µM (series often up to 46.1 µM), hits mostly cytotoxic; KB-3-1 viability, CellTiter-Glo ATP luminescence, 72 h; hit rate 1.4% among 400,000; also: nearly all actives have a fitted effect of over 60% in size
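Luminescent ATP read-out (CellTiter-Glo) measures survival of drug-naive KB-3-1 cells after 72 h compound exposure at 37 °C. Titration series was screened from lowest to highest concentration, with DMSO vehicle plates as background controls.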
TDP1 cell noCPT: qHTS for Inhibitors of human tyrosyl-DNA phosphodiesterase 1 (TDP1): qHTS in cells in absence of CPT. DT40 Tdp1-/- hTDP1 cells, no CPT, ATP luminescence, 48 h. Potency, µM (highest dose often 46.2 µM), without a hit: top-dose activity change, negative = growth inhibition, hits mostly inhibitors. hit rate 15% among 420,000; also: nearly all actives have a fitted effect of over 55% in size
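Growth kinetics read by CellTiter-Glo luminescence after ≥48 hr at 37 °C. Cells: DT40 Tdp1-/- stably carrying human TDP1, 400 per well, compound exposure in the absence of CPT (DMSO vehicle).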
KB-V1 MDR tox: kills drug-selected multidrug resistant KB-V1 cells | KB-V1 MDR cells viability, CellTiter-Glo, 72 h | Potency, µM (doses to about 46.1 µM), hits mostly cytotoxic | AID 1347076 | hit rate 3.4% among 400,000; also: nearly all actives have a fitted effect of over 60% in size
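Following 72 h at 37 degrees C with compound, KB-V1 cell viability was read by CellTiter-Glo luminescence, medium being phenol-red-free DMEM plus 10% FBS; concentration-response parameters came from normalized, curve-fitted qHTS data.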
Starred values were filed as active, the others as inactive; i = inactive; ? = inconclusive; · = not tested or not shown; ! = not confirmed by another sample; [ ] = another dose, or the depositor's remark. Calls follow the shape of the dose curve; as a rule, active = well fitted curve in the direction sought with a large enough effect; inconclusive = small, poorly fitted or top-dose-only effect, or another doubt; inactive = no such curve, though single readings can be large; an effect the other way counts as inactive or inconclusive. Unless noted, % is scaled to controls: 0 for no effect and ±100 for the full control effect; potency is read from the fitted curve at half-maximal effect.

SMILES	HT1080 IDH1KD tx	DT40 TDP1 CPT	HT1080NT lethal	KB-3-1 cytotox	TDP1 cell noCPT	KB-V1 MDR tox
Cc1occc1-c1nnc(SCC(=O)N2CCc3ccccc32)o1	4%	16µM*	-2%	i	21µM*	i
O=C(CNC(=O)C1CCCCC1)OCC(=O)c1ccc(C2CCCCC2)cc1	·	?	·	i	?	i
CC1CCN(C(=O)CSc2nc3c(c(=O)n2C)SC(C)C3)CC1 (centres undefined)	-1%	?	-6%	i	21µM*	?
O=C(Nc1ccc(F)cc1F)c1cc2nc(-c3ccco3)cc(C(F)(F)Cl)n2n1	·	-4%	·	i	-9%	i
CC(=O)N(Cc1cc2c(C)cc(C)cc2[nH]c1=O)C1CCCCC1	-6%	-21%	-1%	i	-27%	i
CCc1cccc(C)c1NC(=O)Cn1nc(C)c2nn(-c3ccc(Cl)cc3)c(C)c2c1=O	·	16µM*	·	·	21µM*	·
CCOc1ccc(N2CC(c3nc4ccccc4n3CCOc3ccc(CC)cc3)CC2=O)cc1 (centres undefined)	·	?	·	i	?	i
CCCn1c(C2CC(=O)N(c3cc(OC)ccc3OC)C2)nc2ccccc21 (centres undefined)	-34%	21µM*	0%	i	?	i
CCOC(=O)C1=C(C)Nc2nc(SC)nn2C1c1ccc(C(=O)OC)cc1 (centres undefined)	9%	-3%	2%	i	-14%	5.8µM*
CNC(=O)N1CCC(C(=O)c2c(C)c(C)c(C)c(C)c2C)CC1	4%	?	5%	i	?	i
CN(Cc1ccccc1)Cc1c(O)ccc2ccccc12	4%	?	3%	i	-15%	i
CCC(c1nnnn1Cc1ccccc1)N1CCN(c2ccccc2)CC1 (centres undefined)	8%	-1%	-1%	i	?	23µM*
Cc1ccc(SCC(=O)Nc2cccc(C)c2)cc1	-2%	-10%	-6%	i	-1%	i
Cc1ccc(Cl)cc1N1CCN(C(=O)Cn2cnc3onc(-c4ccc(F)cc4)c3c2=O)CC1	·	18µM*	·	i	18µM*	i
O=C1NC(Cc2ccccc2)C(=O)Nc2ccc(Br)cc21 (centres undefined)	4%	-26%	8%	i	?	i
CC(C)c1ccc2[nH]c3c(c2c1)CCC/C3=N\NC(=O)c1ccncc1	?	23µM*	?	?	18µM*	?
COc1ccccc1N1CCN(C(=O)c2cc(C(C)(C)C)oc2C)CC1	-15%	?	-2%	i	21µM*	i
CCCCCC(=O)O/N=C(\C)c1ccn(S(=O)(=O)c2ccccc2)c1	-14%	15µM*	-8%	i	-89%	i
Cc1cc(C(=O)Nc2ccon2)ccc1[N+](=O)[O-]	18%	15%	23%	i	-28%	i
COc1ccc(C)cc1NC(=O)CN(c1cc(C(F)(F)F)ccc1Cl)S(C)(=O)=O	·	?	·	i	16µM*	i
COc1cccc(C(O)c2nc(-c3cccc(C(F)(F)F)c3)cs2)c1 (centres undefined)	-45%	-85%	-42%	i	0.58µM*	i
C[C@@H]1CN([C@H](C)CO)C(=O)CCCn2nncc2CO[C@@H]1CN(C)C(=O)NC1CCCCC1	26%	-2%	3%	i	0%	i
CCCNC(=O)OC1CC2CC1[C@H]1CCCCN1C2=O (some centres undefined)	5%	-7%	-2%	i	-19%	i
O=C(Nc1ccc(Nc2ccccc2)cc1)c1cccc(F)c1	-4%	?	-20%	i	18µM*	i
N=C(N)SCCc1ccc(OCc2ccc([N+](=O)[O-])cc2)cc1	·	8.4µM*	·	·	?	·
SMILES	HT1080 IDH1KD tx	DT40 TDP1 CPT	HT1080NT lethal	KB-3-1 cytotox	TDP1 cell noCPT	KB-V1 MDR tox
COc1ccc(NC(=O)C(C)N(C)Cc2ccc3ccccc3c2)cc1 (centres undefined)	-18%	?	-2%	i	13µM*	i
Cc1cc(O)c2c(O)c3c(O)cccc3cc2c1	·	-6%	·	·	-24%	·
CCC1CN(CC(=O)NC(c2ccccn2)C(F)(F)F)Cc2cc(OC)ccc2O1 (centres undefined)	·	-5%[9.04 µM]	·	·	-19%	·
COc1ccc(OC)c(NC(=O)c2c(NCc3cccs3)sc3c2CCCCC3)c1	·	23µM*	·	i	?	i
c1ccc(CNc2c(C3CCNCC3)nc3scc(-c4ccccc4)n23)cc1	-16%	?	-5%	i	-16%	i
CCN(C(=O)CCS(=O)(=O)c1cc(Br)cc2c1N(C(=O)C1CC1)CC2)c1cccc(C)c1	·	-5%	·	i	-13%	i
CCCn1c(NC(=O)c2ccccc2)nc2ccccc21	-30%	?	-23%	?	?	15µM*
COc1cc(O)ccc1C1CC(=O)Nc2c1c(=O)nc(SCc1ccccc1C)n2C (centres undefined)	·	-19%	·	i	-13%	i
Cc1ccc(/C=c2/sc3n(c2=O)CCCN=3)o1	9%	?	15%	i	-18%	i
COc1ccc(NC(=O)c2oc3ccccc3c2NC(=O)COc2ccc(F)cc2)c(OC)c1	·	?	·	i	-16%	i
CC(C)C(NC(=O)c1ccco1)C(=O)OCc1cc([N+](=O)[O-])cc2c1OCOC2 (centres undefined)	4%	?	9%	i	?	?
O=C(Cc1cccc(NC(=O)C2CCN(C(=O)C3CC3)CC2)c1)Nc1cccc(C(=O)N2CCCCC2)c1	8%	-6%	-1%	i	-6%	i
N#Cc1ccc(OCC(O)CN2CCN(C(c3ccccc3)c3ccccc3)CC2)cc1 (centres undefined)	-28%	?	?	i	18µM*	i
O=C(CCCN1C(=O)c2cccc3cccc(c23)C1=O)N1CCN(c2ccccc2O)CC1	1%	?	-4%	?	15µM*	6.5µM*
Cc1ccc(-c2ccc(CN3C(C)C(=O)N(Cc4cn(Cc5ccco5)nn4)CCS3(=O)=O)cc2)cc1 (centres undefined)	?	?	?	i	?	i
CC(C)c1cnc2c(c1SCc1cccc(C(F)(F)F)c1)c(=O)n(C)c(=O)n2C	·	?	·	·	23µM*	·
Nc1ccc(-c2cc(NC=O)c3ncc(-c4cccc(C(F)(F)F)c4)n3c2)cn1	-26%	16µM*	-8%	i	10µM*	i
COc1ccc(CC2(CO)CCN(Cc3cnn(-c4ccccc4OC)c3)CC2)cc1	0%	?	-10%	i	10µM*	i
CC1CN(C(=O)CCC(=O)NCc2ccc(F)cc2)c2ccccc2S1 (centres undefined)	13%	-22%	11%	i	-13%	i
O=C(c1cccc(Cn2cccn2)c1)N1CCC(n2c(C3CCCO3)nc3cc(C(F)(F)F)ccc32)CC1 (centres undefined)	·	5%[9.04 µM]	·	·	-4%	·
O=C(COC(=O)CCNS(=O)(=O)c1ccccc1)NC(=O)Cc1ccccc1	0%	-6%	6%	i	20%	i
